Results on 8 compounds are retold here after PubChem BioAssay (NCI).

Among the test systems are NCI-H23 lung; NCI-H226 lung; NCI-H322M lung; HOP-62 NSCLC; NCI-H460 lung; HOP-92 NSCLC; NCI-H522 lung; 786-0 renal; DU-145 prostate; K-562 leukemia; MALME-3M melanoma; MDA-MB-231 breast; RXF 393 renal; SF-268 CNS; SF-295 CNS; SF-539 CNS; UACC-257 melanoma; M14 melanoma; A549/ATCC NSCLC; COLO 205 colon.
What all share (experiment): NCI-60 one-dose screen, 48 h (100 = growth as untreated, 0 = no growth, -100 = all killed)
What all share (settings): 10 µM unless noted

About 83,000 compounds went through this panel and 20% of them were active in at least one assay; those are over-represented in the sample as a whole.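 For each line, cells grew in 96-well plates with the test compound present at a single concentration for 48 hours.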 A number with no mark means an inactive call. The source made the active and inactive calls. How the source made its calls: active means growth percent below 10; inactive means the rest.

For the compound `CCN(CC)CCOc1ccc(C(=C(c2ccccc2)C2CCCC2)c2ccc(OCCN(CC)CC)cc2)cc1`, the growth with NCI-H23 lung was 16.7%; in the assay with NCI-H226 lung, 12.8%; with NCI-H322M lung it was 59.5%; with HOP-62 NSCLC it was 50.2%; with NCI-H460 lung, 17.2%; in the assay with HOP-92 NSCLC it was -30.8% (active). Moreover, the growth in the assay on NCI-H522 lung is 2.43% (active); in the assay with 786-0 renal, 62.6%; in the assay on DU-145 prostate, 38.3%; in the assay on K-562 leukemia, 8.22% (active); in the assay with MALME-3M melanoma it was -0.396% (active); with MDA-MB-231 breast it was 24.7%. For the same compound, the growth in the assay on RXF 393 renal is -33.4% (active); with SF-268 CNS, 25.5%; in the assay with SF-295 CNS, 60.6%; in the assay on SF-539 CNS, 9.14% (active); in the assay with UACC-257 melanoma it was 14.3%; with M14 melanoma it was 30.8%.

Turning to `CC(=O)OCCCCN1C=C/C(=C\C(=O)n2ccc3ccccc32)c2ccccc21`, the growth with NCI-H23 lung was 96.2%; with NCI-H226 lung, 88.5%; in the assay on NCI-H322M lung, 98.7%; with NCI-H460 lung, 102%; with HOP-92 NSCLC it was 97.6%; in the assay on NCI-H522 lung it was 99.1%. The growth with A549/ATCC NSCLC was 113%; in the assay on 786-0 renal, 107%; in the assay on DU-145 prostate it was 109%; in the assay on K-562 leukemia, 90.6%; in the assay on MALME-3M melanoma it was 106%; in the assay with MDA-MB-231 breast it was 86.6%. Moreover, the growth in the assay with RXF 393 renal is 115%; with SF-268 CNS, 103%; in the assay on SF-295 CNS, 103%; in the assay with SF-539 CNS, 100%; with UACC-257 melanoma, 112%; with M14 melanoma, 101%.

Regarding `COC(=O)c1ccc(NC2=C(Cl)C(=O)c3nc(C)ccc3C2=O)cc1`, the growth in the assay on NCI-H23 lung was 54.8%; with NCI-H226 lung, 81.3%; in the assay on NCI-H322M lung, 101%; in the assay with NCI-H460 lung it was 92.3%; in the assay with HOP-92 NSCLC, 142%; in the assay on NCI-H522 lung, 59.6%. Besides, the growth with A549/ATCC NSCLC was 94.1%; with 786-0 renal it was 85.7%; with COLO 205 colon, 111%; in the assay on DU-145 prostate it was 68.5%; in the assay on K-562 leukemia, 7.53% (active); in the assay with MALME-3M melanoma it was 74.7%. In addition, the growth in the assay on MDA-MB-231 breast is 91.9%; in the assay on RXF 393 renal, 89.7%; in the assay with SF-268 CNS it was 72.9%; with SF-295 CNS it was 61.3%; with SF-539 CNS it was 72.6%; with UACC-257 melanoma it was 78.1%. Besides, the growth in the assay with M14 melanoma is 59.9%.

Take `O=C(CCCCCCNC(=O)c1csc(Br)n1)NO`: the growth in the assay with NCI-H23 lung is 47.7%; in the assay on NCI-H226 lung, 79%; in the assay with NCI-H322M lung, 61.6%; in the assay with NCI-H460 lung, 34.9%; with HOP-92 NSCLC, 5.32% (active); in the assay on NCI-H522 lung, 15.7%. In addition, the growth was 34.8% in the assay on A549/ATCC NSCLC; 72.4% with 786-0 renal; 20.9% in the assay with COLO 205 colon; 26.7% in the assay with DU-145 prostate; 13.8% in the assay with K-562 leukemia; 8.89% (active) with MALME-3M melanoma. In addition, the growth in the assay on MDA-MB-231 breast is 50.2%; in the assay on RXF 393 renal, 3.36% (active); in the assay with SF-268 CNS, 69.4%; in the assay with SF-295 CNS, 52%; in the assay with SF-539 CNS, 36.7%; in the assay with UACC-257 melanoma, 18.4%. Besides, the growth in the assay on M14 melanoma was 29.4%.

As for `CS(=O)(=O)c1nccc(-c2c(-c3cccc(OCc4ccc(Cl)c(C(F)(F)F)c4)c3)nc3sccn23)n1`, the growth was 39.4% in the assay on NCI-H23 lung; 23.6% with NCI-H226 lung; 86.1% in the assay on NCI-H322M lung; 55.6% with NCI-H460 lung; 73.9% in the assay with HOP-92 NSCLC; 80.1% in the assay on NCI-H522 lung. The growth in the assay with A549/ATCC NSCLC is 106%; with 786-0 renal, 106%; in the assay with COLO 205 colon, 105%; in the assay with DU-145 prostate, -25% (active); in the assay with K-562 leukemia, 14.2%; with MALME-3M melanoma, 88.3%. For the same compound, the growth in the assay with MDA-MB-231 breast is 84.4%; in the assay on RXF 393 renal, 78%; with SF-268 CNS it was 104%; in the assay on SF-295 CNS, 95%; with SF-539 CNS it was 93.3%; in the assay with UACC-257 melanoma, 66.9%. In the assay on M14 melanoma, the growth was 72.9%.

For `CCOC(=O)c1ccc(NC2=CC(=O)C(C)=C(C)C2=O)cc1`, the growth is 51% in the assay on NCI-H23 lung; 95.6% in the assay on NCI-H226 lung; 104% with NCI-H322M lung; 98.4% with NCI-H460 lung; 113% in the assay with HOP-92 NSCLC; 87.5% in the assay with NCI-H522 lung. The growth in the assay on A549/ATCC NSCLC was 117%; with 786-0 renal it was 106%; with COLO 205 colon it was 115%; in the assay on DU-145 prostate, 109%; with K-562 leukemia, 61.6%; in the assay on MALME-3M melanoma, 97.1%. Also, the growth with MDA-MB-231 breast was 75.2%; in the assay on RXF 393 renal, 93.2%; in the assay on SF-268 CNS, 85.6%; with SF-295 CNS it was 52.1%; in the assay with SF-539 CNS, 99.2%; in the assay with UACC-257 melanoma it was 84.1%. Besides, the growth in the assay on M14 melanoma is 89.7%.

Take `CCCCc1nc2c(N)nc3ccccc3c2n1Cc1ccc(OC)cc1`: the growth with NCI-H23 lung was 60.5%; in the assay on NCI-H226 lung, 73.3%; in the assay on NCI-H322M lung, 92.1%; in the assay on HOP-62 NSCLC, 77.4%; in the assay on NCI-H460 lung, 63.3%; in the assay with HOP-92 NSCLC it was -3.74% (active). Besides, the growth in the assay on NCI-H522 lung is 68.5%; in the assay with 786-0 renal it was 65.4%; in the assay on COLO 205 colon, 48.4%; in the assay with DU-145 prostate it was 83.4%; with K-562 leukemia it was 23.2%; in the assay with MALME-3M melanoma, 87.6%. Besides, the growth in the assay with MDA-MB-231 breast was 75.8%; with RXF 393 renal it was 58.4%; in the assay with SF-268 CNS, 81.1%; with SF-295 CNS, 56.5%; in the assay on SF-539 CNS, 84.2%; in the assay on UACC-257 melanoma, 72%. Also, the growth with M14 melanoma is 67.3%.

With `N#C/C(=C\c1cccc2c1OCO2)C(=O)Nc1sc2c(c1C#N)CCCC2`, the growth in the assay with NCI-H23 lung is 102%; in the assay on NCI-H226 lung, 95.8%; with NCI-H322M lung it was 89.1%; with NCI-H460 lung, 110%; with HOP-92 NSCLC it was 101%; with NCI-H522 lung it was 94.2%. The growth in the assay on A549/ATCC NSCLC is 104%; in the assay on 786-0 renal it was 99.6%; in the assay with COLO 205 colon, 119%; in the assay with DU-145 prostate, 111%; in the assay with K-562 leukemia it was 104%; in the assay on MALME-3M melanoma, 105%. Further, the growth in the assay on MDA-MB-231 breast is 95.6%; with RXF 393 renal it was 123%; in the assay with SF-268 CNS, 103%; with SF-295 CNS it was 97.2%; in the assay on SF-539 CNS, 97%; with UACC-257 melanoma it was 110%. For the same compound, the growth in the assay with M14 melanoma was 97.5%.
